From PubChem
Methyltransferases: Primary Screen for Target Class Profiling of Small Molecule Inhibitors of Methyltransferases; AID 1745853, 2022; hit rate 3.9% among 25,000; purified enzyme, MTase-Glo SAH luminescence; active compounds read low; calls only at 40 µM; call rule not given here
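Each enzyme was reacted with SAM and its substrate, with compounds tested once at 40 uM; SAH formed was read by MTase-Glo luminescence.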
* = called active by the depositor; ! = repeats disagree. Shown is part of a subset that was picked to be rich in hits. On the % scale 0 is the no-effect control and ±100 the full control effect.

What do the screens show for `CCOC(=O)c1cc2n(n1)CC(C)(C(=O)NCCC(C)C)N(c1ccc(C)cc1)C2=O` (centres undefined)?
Methyltransferases: inactive

How did CN1CCN(CCCN2c3ccccc3Sc3ccc(C(F)(F)F)cc32)CC1 do in these assays?
Methyltransferases: active

How did COc1cccc(CN2CC(Oc3ccccc3C(=O)NC3CC3)C2)c1 do in these assays?
Methyltransferases: inactive

Results for CC(C)OCCCn1c(=O)c2cc(Cl)ccc2n2c(SCc3cccc(F)c3)nnc12 ?
Methyltransferases: inactive

How did O=C1NC(=O)C(c2cnc3ccccn23)=C1c1cn2c3c(cc(F)cc13)CN(C(=O)N1CCCCC1)CC2 do in these assays?
Methyltransferases: active

What do the screens show for `COc1ccc(Nc2nc3c(S(=O)(=O)c4ccc(F)cc4)nnn3c3ccccc23)c(OC)c1`?
Methyltransferases: inactive

Results for CC1=CCC2C(C)(C)CCCC2(C)C1CC12OC1C(O)C(CO)=CC2O (centres undefined) ?
Methyltransferases: inactive

How did Cc1ccc(-n2ccnc2-c2cc3n(n2)CCNC3)cc1N1CCCC1=O do in these assays?
Methyltransferases: inactive

What do the screens show for `Fc1cccc(CN2CCO[C@@H](COc3ccccn3)[C@@H]2c2ccccc2)c1`?
Methyltransferases: inactive

What do the screens show for `CC(C)CNC(=O)c1ccc2c(=O)n(Cc3ccccc3)c3nn(Cc4cccc(F)c4)c(=O)n3c2c1`?
Methyltransferases: inactive

Results for CC1CCN(C(=O)Cn2c(=O)oc3cc(S(=O)(=O)N4CCCCC4C)ccc32)CC1 (centres undefined) ?
Methyltransferases: inactive

Results for CCC(=O)N1CCN(c2ccc(-n3c(=O)ccc4cnc5ccc(-c6cnc7ccccc7c6)cc5c43)cc2C(F)(F)F)CC1 ?
Methyltransferases: inactive

What do the screens show for `CC1(C(=O)NC2CCCCCC2)Cn2c(ccc2-c2ccccc2)C(=O)N1Cc1ccccc1` (centres undefined)?
Methyltransferases: inactive

Results for Cc1ccc(N2C(=O)c3ccc(-c4ccco4)n3CC2(C)C(=O)NC2CCCC2)cc1C (centres undefined) ?
Methyltransferases: inactive

How did O=C(c1cccnc1OC1CCN(Cc2ccccn2)C1)N1CCCCC1 (centres undefined) do in these assays?
Methyltransferases: inactive

How did CC(CCc1ccccc1)NC(=O)Cn1ccc2cc(S(=O)(=O)N3CCCCC3)ccc21 (centres undefined) do in these assays?
Methyltransferases: inactive

Results for N#C/C(=C\c1ccc(O)c(O)c1)C(=O)NCCCNC(=O)/C(C#N)=C/c1ccc(O)c(O)c1 ?
Methyltransferases: active!

What do the screens show for `Cn1c(=O)c2ccc(C(=O)NC3CCCCC3)cc2n2c(SCc3c(F)cccc3Cl)nnc12`?
Methyltransferases: inactive

How did Cc1ccc(Cn2c(=O)c3ccccc3n3c(CCC(=O)NC4CCC(C)CC4)nnc23)cc1 (centres undefined) do in these assays?
Methyltransferases: inactive

Results for Nc1c(S(=O)(=O)O)cc(Nc2ccc(Nc3nc(Cl)nc(Nc4ccc(S(=O)(=O)O)cc4)n3)c(S(=O)(=O)O)c2)c2c1C(=O)c1ccccc1C2=O ?
Methyltransferases: active

What do the screens show for `C=CC(C)(CCC=C(C)C)O[C@@H]1O[C@H](CO)[C@@H](O)[C@H](O)[C@H]1O` (some centres undefined)?
Methyltransferases: inactive

How did CCCCN1C(=O)c2ccc(-c3ccccc3)n2CC1(C)C(=O)NC1CCCCCCC1 (centres undefined) do in these assays?
Methyltransferases: inactive

Results for Cc1noc2c(Nc3ccc(C(N)=O)cc3)cc(-c3ccsc3)nc12 ?
Methyltransferases: inactive

Results for CC1CCCC(NC(=O)C2(C)Cn3c(cc4occc43)C(=O)N2c2ccc(Cl)cc2)C1C (centres undefined) ?
Methyltransferases: inactive

What do the screens show for `Cc1ccc(S(=O)(=O)c2nnn3c2nc(NCc2ccc(F)cc2)c2ccccc23)cc1`?
Methyltransferases: inactive

Results for NCC(O)c1ccc(O)c(O)c1 (centres undefined) ?
Methyltransferases: active

What do the screens show for `NC1(c2ccc(-c3nc4ccn5c(=O)[nH]nc5c4cc3-c3ccccc3)cc2)CCC1`?
Methyltransferases: active

How did O=C(NCCc1c[nH]c2ccc(Cl)cc12)c1cc2n(n1)CCCN(Cc1ccccc1)C2=O do in these assays?
Methyltransferases: inactive

What do the screens show for `COc1ccc(CCN2C(=O)c3cc4occc4n3CC2(C)C(=O)NC2CCC(C)CC2)cc1OC` (centres undefined)?
Methyltransferases: inactive

How did CCC(C)NC(=O)c1ccc2c(=O)n(CC(C)C)c3nn(CC(=O)N(C)c4ccccc4)c(=O)n3c2c1 (centres undefined) do in these assays?
Methyltransferases: inactive

What do the screens show for `COc1ccc(N2C(=O)c3cc4occc4n3CC2(C)C(=O)NC2CCCC(C)C2C)cc1Cl` (centres undefined)?
Methyltransferases: inactive

How did CC1=CC(=O)CC(C)(CO)C1(O)/C=C/C(C)O[C@@H]1O[C@H](CO)[C@@H](O)[C@H](O)[C@H]1O (some centres undefined) do in these assays?
Methyltransferases: inactive

Results for CCNC(=O)N1C[C@@H](F)[C@@H](OCc2nc3ccc(F)cc3[nH]2)C1 ?
Methyltransferases: inactive

How did COc1cc2ncnc(Nc3cccc(Cl)c3)c2cc1OC do in these assays?
Methyltransferases: active

What do the screens show for `CCc1ccc(CNC(=O)c2ncn3c2C(=O)N(C2CC2)C(C)(C(=O)NCc2ccc(F)cc2)C3)cc1` (centres undefined)?
Methyltransferases: inactive

How did Cn1c2ccc(NC(=O)c3ccccc3)cc2c(=O)n2nc(C(=O)O)cc12 do in these assays?
Methyltransferases: inactive

How did CC(C)CCn1c(=O)c2ccccc2n2c(SCc3ccc(F)cc3)nnc12 do in these assays?
Methyltransferases: inactive

What do the screens show for `O=C(NCCc1ccccc1)Nc1cccn2ncnc12`?
Methyltransferases: inactive

Results for COc1ccc(C(=O)NC[C@H]2Cn3ccnc3CO2)cc1 ?
Methyltransferases: inactive

What do the screens show for `C=C1C(=O)OC2/C=C(/C)C3=CC(=O)C(C)(CC(OC(=O)/C(C)=C/COC(C)=O)C12)O3` (centres undefined)?
Methyltransferases: active

What do the screens show for `COCC(=O)N(C)Cc1ccc(F)cc1`?
Methyltransferases: inactive

What do the screens show for `Cc1cc2c(cc3n2CC(C)(C(=O)NC2CCCCCC2)N(Cc2cccc(Cl)c2)C3=O)o1` (centres undefined)?
Methyltransferases: inactive

Results for COc1ccccc1NC(=O)CSc1nnc2n(CCC(C)C)c(=O)c3ccccc3n12 ?
Methyltransferases: inactive

What do the screens show for `COc1ccc(CN2C(=O)c3cc4sccc4n3CC2(C)C(=O)NC2CCCCC2)cc1OC` (centres undefined)?
Methyltransferases: inactive

How did COC1C=C([C@@H]2CC=C3[C@@]4(C)C(CC[C@]32C)[C@@]2(C)C=CC(=O)C(C)(C)C2C[C@H]4OC(C)=O)C(=O)O1 (some centres undefined) do in these assays?
Methyltransferases: inactive

What do the screens show for `CCN1C(=O)c2cc(C(=O)NC3CCCCCC3)nn2CC1(C)C(=O)NC1CCCC1` (centres undefined)?
Methyltransferases: inactive

Results for CCCn1cc(C(=O)N2C[C@@H](N(C)C)[C@H](c3ccc(C)cc3)C2)c(C)n1 ?
Methyltransferases: inactive

What do the screens show for `COc1ccccc1NC(=O)N1CCn2cccc2C1C` (centres undefined)?
Methyltransferases: inactive

How did CC(C)CCn1c(=O)c2ccc(C(=O)NC(C)C)cc2n2c(=O)n(Cc3ccc(F)cc3)nc12 do in these assays?
Methyltransferases: inactive

What do the screens show for `C=C1C(=O)O[C@@H]2/C=C(\C)C(=O)/C=C/[C@](C)(O)C[C@@H](OC(=O)C(C)C)[C@@H]12`?
Methyltransferases: active
